Results taken from the supplement of paper PMC11732987, “Enantioselective OTUD7B fragment discovery through chemoproteomics screening and high-throughput optimisation” (Communications Chemistry, 2025).

What was measured:
Assay in all cases: log2 ratio of Biotin-Ahx-Ub-VS probe labelling (fragment/DMSO); higher = less target engagement (more negative = stronger competition), active = hit call of the paper (q ≤ 0.05, log2 ratio ≤ -1)
Conditions in all cases: compound concentration: 200 uM; treatment time: 3 h
USP19 = target: T1, USP19 (UniProt O94966)
T1 sequence (whole entry): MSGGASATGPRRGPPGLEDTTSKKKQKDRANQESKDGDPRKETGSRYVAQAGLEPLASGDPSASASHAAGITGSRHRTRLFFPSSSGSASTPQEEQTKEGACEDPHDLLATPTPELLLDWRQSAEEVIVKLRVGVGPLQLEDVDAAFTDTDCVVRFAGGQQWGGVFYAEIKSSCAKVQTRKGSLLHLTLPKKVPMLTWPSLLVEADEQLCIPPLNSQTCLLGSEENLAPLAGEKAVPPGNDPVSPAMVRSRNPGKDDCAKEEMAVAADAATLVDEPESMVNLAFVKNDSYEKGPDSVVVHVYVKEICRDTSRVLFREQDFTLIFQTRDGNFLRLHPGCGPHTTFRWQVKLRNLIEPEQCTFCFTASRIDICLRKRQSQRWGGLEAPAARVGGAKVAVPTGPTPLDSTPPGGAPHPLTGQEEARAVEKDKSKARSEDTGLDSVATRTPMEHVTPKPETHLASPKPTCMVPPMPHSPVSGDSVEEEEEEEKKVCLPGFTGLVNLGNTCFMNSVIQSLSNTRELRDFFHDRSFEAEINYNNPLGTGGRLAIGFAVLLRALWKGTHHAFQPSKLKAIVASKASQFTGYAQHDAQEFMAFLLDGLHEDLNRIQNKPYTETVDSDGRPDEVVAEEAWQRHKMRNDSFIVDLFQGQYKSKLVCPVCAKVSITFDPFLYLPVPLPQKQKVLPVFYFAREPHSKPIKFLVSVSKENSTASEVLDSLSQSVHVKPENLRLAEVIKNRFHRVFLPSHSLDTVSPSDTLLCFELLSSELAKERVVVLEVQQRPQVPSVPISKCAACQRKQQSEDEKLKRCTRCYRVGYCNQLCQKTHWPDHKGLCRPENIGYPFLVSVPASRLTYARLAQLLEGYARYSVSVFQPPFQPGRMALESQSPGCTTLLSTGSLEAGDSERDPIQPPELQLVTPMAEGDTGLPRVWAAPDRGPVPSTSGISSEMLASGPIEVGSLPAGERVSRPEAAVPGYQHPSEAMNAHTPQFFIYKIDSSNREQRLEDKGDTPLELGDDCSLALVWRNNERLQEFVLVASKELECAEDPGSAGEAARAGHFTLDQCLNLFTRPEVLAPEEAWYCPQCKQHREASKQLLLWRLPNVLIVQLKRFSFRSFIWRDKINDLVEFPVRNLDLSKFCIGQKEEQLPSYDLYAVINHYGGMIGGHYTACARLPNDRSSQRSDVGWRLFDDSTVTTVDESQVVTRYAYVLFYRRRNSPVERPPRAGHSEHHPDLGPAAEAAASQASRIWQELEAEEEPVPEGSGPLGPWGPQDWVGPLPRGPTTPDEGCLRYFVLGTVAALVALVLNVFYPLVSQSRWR
Method in brief: (§1)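 The table lists average log2 ratios of fragment over vehicle, from an unpaired t-test on global-median-normalised Spectronaut label-free quantities. Proteins with ≥2 unique peptides were used. Samples were HEK293T lysate (495 µg) treated in triplicate with fragment at 200 µM or vehicle for 3 h, then with Biotin-Ahx-Ub-VS (0.5 µM final) for 1 h, with labelled DUBs NeutrAvidin-enriched and run by diaPASEF LC-MS/MS.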

USP22 = target: T2, USP22 (UniProt Q9UPT9)
T2 sequence (whole entry): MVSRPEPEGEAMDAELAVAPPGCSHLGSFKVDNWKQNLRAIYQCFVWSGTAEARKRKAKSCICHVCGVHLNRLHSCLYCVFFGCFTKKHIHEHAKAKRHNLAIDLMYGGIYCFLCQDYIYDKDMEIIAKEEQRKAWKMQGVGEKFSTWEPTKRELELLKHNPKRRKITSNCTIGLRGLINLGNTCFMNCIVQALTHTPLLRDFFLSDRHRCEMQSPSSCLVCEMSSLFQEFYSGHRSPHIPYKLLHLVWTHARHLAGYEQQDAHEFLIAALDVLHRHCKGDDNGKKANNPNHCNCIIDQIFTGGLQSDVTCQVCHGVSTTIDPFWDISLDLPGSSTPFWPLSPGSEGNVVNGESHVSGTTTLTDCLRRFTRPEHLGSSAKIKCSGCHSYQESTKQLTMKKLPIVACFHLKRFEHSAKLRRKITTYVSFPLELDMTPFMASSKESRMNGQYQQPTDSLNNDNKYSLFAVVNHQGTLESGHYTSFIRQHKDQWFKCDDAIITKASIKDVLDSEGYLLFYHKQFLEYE
Method in brief: as §1

USP24 = USP24 (UniProt Q9UPU5)
Method in brief: as §1

USP25 = target: T3, USP25 (UniProt Q9UHP3)
T3 sequence (whole entry): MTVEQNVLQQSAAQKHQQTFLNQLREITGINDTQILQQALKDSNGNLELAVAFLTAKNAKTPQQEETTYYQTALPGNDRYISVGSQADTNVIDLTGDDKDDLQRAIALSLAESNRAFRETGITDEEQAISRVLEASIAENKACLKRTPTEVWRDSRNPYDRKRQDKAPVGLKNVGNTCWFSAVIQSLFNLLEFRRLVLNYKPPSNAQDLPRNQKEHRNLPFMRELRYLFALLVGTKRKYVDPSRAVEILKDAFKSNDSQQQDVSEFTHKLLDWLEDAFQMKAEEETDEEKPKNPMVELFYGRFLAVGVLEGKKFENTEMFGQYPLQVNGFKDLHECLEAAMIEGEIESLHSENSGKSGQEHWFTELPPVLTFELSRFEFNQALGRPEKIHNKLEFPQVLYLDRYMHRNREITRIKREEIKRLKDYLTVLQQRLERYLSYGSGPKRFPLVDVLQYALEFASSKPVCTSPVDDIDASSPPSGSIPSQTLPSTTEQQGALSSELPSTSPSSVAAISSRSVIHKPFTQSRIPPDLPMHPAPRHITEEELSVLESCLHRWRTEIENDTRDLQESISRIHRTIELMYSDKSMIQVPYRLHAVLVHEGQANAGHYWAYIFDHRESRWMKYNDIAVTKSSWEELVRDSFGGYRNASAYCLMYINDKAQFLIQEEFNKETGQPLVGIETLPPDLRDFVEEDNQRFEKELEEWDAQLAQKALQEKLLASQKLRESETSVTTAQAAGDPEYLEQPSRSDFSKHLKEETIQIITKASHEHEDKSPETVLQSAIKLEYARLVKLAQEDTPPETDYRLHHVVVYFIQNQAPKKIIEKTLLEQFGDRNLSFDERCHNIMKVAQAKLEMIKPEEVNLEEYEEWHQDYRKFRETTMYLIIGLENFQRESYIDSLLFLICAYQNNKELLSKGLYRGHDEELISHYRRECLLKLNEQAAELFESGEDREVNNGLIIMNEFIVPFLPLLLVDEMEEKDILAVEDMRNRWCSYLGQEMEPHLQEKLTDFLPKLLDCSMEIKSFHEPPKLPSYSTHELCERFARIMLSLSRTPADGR
Method in brief: as §1

USP28 = target: T4, USP28 (UniProt Q96RU2)
T4 sequence (whole entry): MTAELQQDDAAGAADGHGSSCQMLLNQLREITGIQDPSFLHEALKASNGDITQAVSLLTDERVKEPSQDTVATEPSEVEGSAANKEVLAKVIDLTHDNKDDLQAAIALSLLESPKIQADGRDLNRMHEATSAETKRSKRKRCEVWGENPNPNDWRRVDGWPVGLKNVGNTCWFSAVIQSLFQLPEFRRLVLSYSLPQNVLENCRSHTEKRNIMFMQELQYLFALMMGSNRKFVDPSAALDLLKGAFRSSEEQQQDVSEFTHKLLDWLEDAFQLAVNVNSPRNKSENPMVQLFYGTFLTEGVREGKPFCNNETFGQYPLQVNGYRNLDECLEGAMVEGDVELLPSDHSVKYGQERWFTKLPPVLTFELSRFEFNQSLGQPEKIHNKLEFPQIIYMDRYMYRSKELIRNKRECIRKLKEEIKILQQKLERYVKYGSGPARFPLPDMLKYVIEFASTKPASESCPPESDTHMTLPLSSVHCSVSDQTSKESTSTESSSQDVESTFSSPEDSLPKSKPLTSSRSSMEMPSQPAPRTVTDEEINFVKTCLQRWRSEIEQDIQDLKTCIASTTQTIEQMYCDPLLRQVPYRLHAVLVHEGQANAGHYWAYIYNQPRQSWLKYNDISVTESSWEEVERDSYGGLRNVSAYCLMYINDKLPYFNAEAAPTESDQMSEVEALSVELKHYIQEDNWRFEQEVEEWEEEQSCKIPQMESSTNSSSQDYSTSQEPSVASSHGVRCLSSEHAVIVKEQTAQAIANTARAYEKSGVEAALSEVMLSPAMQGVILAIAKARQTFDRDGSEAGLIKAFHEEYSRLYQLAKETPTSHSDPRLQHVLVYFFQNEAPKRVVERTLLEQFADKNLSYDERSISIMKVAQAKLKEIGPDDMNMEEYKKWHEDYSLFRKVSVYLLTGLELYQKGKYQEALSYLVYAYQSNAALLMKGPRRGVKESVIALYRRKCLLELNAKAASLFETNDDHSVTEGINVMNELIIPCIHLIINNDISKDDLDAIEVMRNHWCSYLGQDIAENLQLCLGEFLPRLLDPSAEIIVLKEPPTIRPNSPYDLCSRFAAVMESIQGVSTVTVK
Method in brief: as §1

Measured: log2 ratio of Biotin-Ahx-Ub-VS probe labelling

Sequence of USP24 (Q9UPU5 whole entry): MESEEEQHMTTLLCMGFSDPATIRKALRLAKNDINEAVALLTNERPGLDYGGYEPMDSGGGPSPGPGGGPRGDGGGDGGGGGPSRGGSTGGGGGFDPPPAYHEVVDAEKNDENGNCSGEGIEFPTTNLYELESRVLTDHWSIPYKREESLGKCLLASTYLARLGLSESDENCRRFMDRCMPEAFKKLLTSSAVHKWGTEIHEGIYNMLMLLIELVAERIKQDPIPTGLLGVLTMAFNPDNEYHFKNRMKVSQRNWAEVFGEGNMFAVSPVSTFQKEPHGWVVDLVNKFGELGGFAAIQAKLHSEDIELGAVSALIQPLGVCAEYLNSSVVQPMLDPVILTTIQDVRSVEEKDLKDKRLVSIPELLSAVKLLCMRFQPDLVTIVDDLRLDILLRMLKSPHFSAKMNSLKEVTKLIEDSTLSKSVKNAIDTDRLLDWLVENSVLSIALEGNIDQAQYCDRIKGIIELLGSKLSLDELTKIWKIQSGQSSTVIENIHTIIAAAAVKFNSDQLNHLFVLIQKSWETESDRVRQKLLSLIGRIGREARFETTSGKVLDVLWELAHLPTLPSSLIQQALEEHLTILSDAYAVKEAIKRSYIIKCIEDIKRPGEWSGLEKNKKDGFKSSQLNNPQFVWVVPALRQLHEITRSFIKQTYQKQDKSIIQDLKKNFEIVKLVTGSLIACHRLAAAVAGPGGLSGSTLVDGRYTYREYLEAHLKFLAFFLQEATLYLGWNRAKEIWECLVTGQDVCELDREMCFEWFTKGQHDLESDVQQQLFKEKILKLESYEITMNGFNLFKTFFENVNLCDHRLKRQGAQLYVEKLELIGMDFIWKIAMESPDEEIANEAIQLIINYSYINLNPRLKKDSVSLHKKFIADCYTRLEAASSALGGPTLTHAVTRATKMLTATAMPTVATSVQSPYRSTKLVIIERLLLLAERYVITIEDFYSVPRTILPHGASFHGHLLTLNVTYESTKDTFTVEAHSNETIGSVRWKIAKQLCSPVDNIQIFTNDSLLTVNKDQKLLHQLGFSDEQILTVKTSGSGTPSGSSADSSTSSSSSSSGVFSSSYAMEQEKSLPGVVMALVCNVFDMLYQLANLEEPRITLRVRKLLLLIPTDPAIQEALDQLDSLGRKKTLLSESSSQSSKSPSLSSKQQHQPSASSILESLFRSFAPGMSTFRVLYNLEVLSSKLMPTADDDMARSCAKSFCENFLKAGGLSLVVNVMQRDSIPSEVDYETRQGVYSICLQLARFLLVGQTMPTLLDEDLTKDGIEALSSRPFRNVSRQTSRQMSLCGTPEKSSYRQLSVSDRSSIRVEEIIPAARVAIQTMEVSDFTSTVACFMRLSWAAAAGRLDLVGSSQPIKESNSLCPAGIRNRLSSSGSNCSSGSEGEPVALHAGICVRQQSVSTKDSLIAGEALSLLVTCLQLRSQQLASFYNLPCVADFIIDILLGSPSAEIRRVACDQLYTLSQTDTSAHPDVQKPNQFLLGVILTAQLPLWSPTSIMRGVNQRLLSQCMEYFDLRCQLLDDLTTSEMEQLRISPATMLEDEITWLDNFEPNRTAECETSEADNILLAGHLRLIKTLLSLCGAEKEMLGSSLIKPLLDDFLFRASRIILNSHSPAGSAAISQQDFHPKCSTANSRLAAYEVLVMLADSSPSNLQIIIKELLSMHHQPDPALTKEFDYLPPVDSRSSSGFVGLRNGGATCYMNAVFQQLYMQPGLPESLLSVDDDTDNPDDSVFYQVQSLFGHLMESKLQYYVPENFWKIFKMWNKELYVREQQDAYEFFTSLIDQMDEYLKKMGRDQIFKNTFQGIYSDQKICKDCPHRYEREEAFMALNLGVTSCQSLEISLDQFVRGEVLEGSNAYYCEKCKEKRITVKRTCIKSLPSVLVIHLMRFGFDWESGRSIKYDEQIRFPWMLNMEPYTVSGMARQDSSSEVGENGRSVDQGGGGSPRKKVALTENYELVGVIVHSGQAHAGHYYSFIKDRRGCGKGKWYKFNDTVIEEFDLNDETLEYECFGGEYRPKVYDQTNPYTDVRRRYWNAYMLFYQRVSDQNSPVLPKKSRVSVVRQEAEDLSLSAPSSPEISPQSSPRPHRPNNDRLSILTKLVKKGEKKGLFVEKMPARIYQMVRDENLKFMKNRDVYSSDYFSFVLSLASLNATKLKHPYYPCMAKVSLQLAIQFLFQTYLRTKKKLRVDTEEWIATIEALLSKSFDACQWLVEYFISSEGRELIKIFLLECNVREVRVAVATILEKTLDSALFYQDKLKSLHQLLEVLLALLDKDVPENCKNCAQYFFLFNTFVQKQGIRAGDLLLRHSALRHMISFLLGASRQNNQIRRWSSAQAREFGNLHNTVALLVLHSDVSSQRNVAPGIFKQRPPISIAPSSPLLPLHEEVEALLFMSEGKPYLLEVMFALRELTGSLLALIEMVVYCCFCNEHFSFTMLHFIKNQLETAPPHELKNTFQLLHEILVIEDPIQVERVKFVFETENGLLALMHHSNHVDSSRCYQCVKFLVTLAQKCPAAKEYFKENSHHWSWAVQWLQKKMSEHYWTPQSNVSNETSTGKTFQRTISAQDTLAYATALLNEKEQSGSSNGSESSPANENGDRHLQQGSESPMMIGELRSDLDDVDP

Cl.O=C(CCl)NCCc1ncc(F)cc1F
inactive: USP19 -0.108 | USP22 -0.0071 | USP24 -0.335 | USP25 -0.361 | USP28 -0.502
